Screening data deposited in PubChem BioAssay by The Scripps Research Institute Molecular Screening Center.
hcDAF-12 act: activates DAF-12 receptor from parasite H. contortus; HEK293 hcDAF-12 lit1-tk-luc reporter, luminescence; 0% DMSO, 100% Δ7-dafachronic acid; activation, % at 6.8 µM; hit rate 1.4% among 370,000;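 active = activation above the mean of all tested compounds plus 3 SD, cut at about 5.5% in these data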;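 note: 100% = response to 3 µM Δ7-dafachronic acid high control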
SMARCA2 act: SMARCA2 function activation, primary screen; hit rate 1% among 370,000; AID 652017; activation, % at 9.1 µM; MG213 cells, MMTV-luciferase reporter, dexamethasone, overnight; in the data active = activation above about 7.8%;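 note: 0% = vehicle wells and 100% = reference activator wells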
hgDAF-12 ag: activates the H. glycines DAF-12 receptor ligand-binding domain; AID 687014; hit rate 1.8% among 370,000; HEK293 GAL4-hgDAF12 UAS-luciferase reporter, agonist luminescence; normalized to butyrate control; activation, % at 6.8 µM;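 active = activation above a cutoff set at the mean of all screened compounds plus 3 SD, cut at about 10% in these data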;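 note: 0% = DMSO wells and 100% = sodium butyrate wells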
DAX1 inh-1: inhibitors of DAX1 repression of SF-1 activated StAR promoter | HEK293T StAR-luciferase reporter, SF-1/DAX-1 repression relief | AID 652010 | inhibition, % at 6.8 µM | hit rate 1.1% among 370,000;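 active = inhibition above the mean over all tested compounds plus 3 SD, cut at about 3.6% in these data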;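 note: 0% = DAX-1 cells with DMSO and 100% = cells lacking DAX-1 with DMSO; higher inhibition means more luminescence from relief of DAX-1 repression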
DAX1 inh-2: inhibitors of human orphan nuclear receptor DAX1 (NR0B1). P51843. HEK293 Gal4-DAX1 luciferase reporter, luminescence. inhibition, % at 6.75 µM. hit rate 0.99% among 340,000. AID 504766;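 active = inhibition above the mean over all tested compounds plus 3 SD, cut at about 4.2% in these data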;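 note: 0% = DAX1-transfected cells with DMSO and 100% = empty-vector control cells with DMSO; inhibition shows as a rise in luminescence from relieved DAX1 repression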
Target sequence (P51843 207-470 limits assumed): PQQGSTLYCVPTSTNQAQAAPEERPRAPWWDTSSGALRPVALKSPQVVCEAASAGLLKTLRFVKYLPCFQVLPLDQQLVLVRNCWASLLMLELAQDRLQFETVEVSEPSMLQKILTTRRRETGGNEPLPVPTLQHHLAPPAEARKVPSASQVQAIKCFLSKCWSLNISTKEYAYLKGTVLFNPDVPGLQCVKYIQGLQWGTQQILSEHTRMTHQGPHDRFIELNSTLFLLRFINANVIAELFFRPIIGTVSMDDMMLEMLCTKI
ssDAF-12 act: S. stercoralis DAF-12 activation, primary screen. HEK293 ssDAF-12/GRIP1 lit1-tk-luc reporter, luminescence; % of 3 µM dafachronic acid response. activation, % at 6.8 µM. hit rate 1% among 370,000. AID 652126;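 active = activation above the mean over all tested compounds plus 3 SD, cut at about 0.9% in these data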;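 note: 0% = DMSO-only wells and 100% = 3 µM delta7-dafachronic acid wells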
* = called active by the depositor; x = not tested or not shown; ! = a repeat was not active. Only some compounds are listed: those with a hit (about 4.8% of all), similar ones and a draw of the others.

SMILES	hcDAF-12 act	SMARCA2 act	hgDAF-12 ag	DAX1 inh-1	DAX1 inh-2	ssDAF-12 act
CC(=O)NC1(c2ccccc2)CCN(c2cc(C)nc(-c3ccccc3)n2)CC1	-3	0	-4	-1	-4	7.3*
O=c1[nH]c(CSc2ccccn2)nc2c1oc1ccccc12	4	7.8*	12*	4.4*	-1	0
Cc1nc2ccc(NC(=S)NC3CCCCC3)cc2nc1C	1	4	3	1	6.6*	-1
N#CCC(=O)Nc1ccc(C(=O)OCC(=O)Nc2ccc3ccccc3c2)cc1	0	-4	4	-1	-1	0
Cc1ccc(SCC(=O)O/N=C(\N)c2cccc([N+](=O)[O-])c2)cc1	0	1	0	0	1	0
CCOc1ccc(Cn2ccnc2)cc1[N+](=O)[O-]	-2	13*	1	0	0	-1
CN(c1ccc(C(=O)NCCc2ccccc2)cc1)S(C)(=O)=O	5	3	9	4.4*	0	0
O=C(NCCCN1CCOCC1)c1ccc(Cl)cc1[N+](=O)[O-]	0	2	0	0	4.6*	-1
C[C@@H](c1ccccc1)N1C[C@H](COCc2ccccc2)Oc2cc(N3CC[C@H](N(C)C)C3)ccc2S1(=O)=O	-1	-5	-1	0	x	-1
COc1cccc(-c2cc(C(=O)Nn3cnnc3)c3ccccc3n2)c1	6.0*	-1	0	1	-1	0
COc1ccc(C(=O)Nc2ccncc2)c(OC)c1	-1	1	0	0	1	-1
c1ccc(CNc2nc(-c3cccnc3)cs2)cc1	0	2	11*	0	1	-1
CCCCNc1c(-c2ccc(-c3cccc(Cl)c3)cc2)nc2ccccn12	1	4	11*!	2	1	0
COC(=O)c1ccc(COC(=O)C(NC(=O)Cc2ccccc2)C(C)C)cc1 (stereo not drawn)	-1	-4	1	-2	0	-1
Oc1[nH]c2ccccc2c1N=Nc1c(F)c(F)c(Cl)c(F)c1F	1	-2	0	1	1	-1
COc1cc(/C=N/NC(=O)c2ccc(F)cc2)ccc1OC(=O)c1ccco1	0	0	6	1	0	-1
O=C1CCc2cc(S(=O)(=O)NC(Cc3ccccc3)C(=O)NCCC3=CCCCC3)ccc2N1 (stereo not drawn)	-2	0	0	-1	4.3*	-2
CC1CCCN(S(=O)(=O)c2coc(C(N)=O)c2)C1 (stereo not drawn)	-1	0	3	0	5.1*	-2
O=C(COc1ccccc1Br)N1CCN(C(=O)c2cccs2)CC1	-2	-3	-4	1	0	-1
CCn1nnc(NC(=O)c2ccccc2Br)n1	5	4	6	1	2	1.0*
Cc1[nH]c2ccccc2c1/C=N/NC(=O)CNC(=O)c1ccccc1	-2	-3	-1	-1	0	-1
CCc1ccc(N2C(=O)CC(N3CCN(c4ccccn4)CC3)C2=O)cc1 (stereo not drawn)	-2	0	0	0	3	-2
CC(C)NC(=O)c1cc2c(-c3ccc(Cl)cc3)nn(C)c2s1	3	-1	2	0	4.4*	0
COc1cccc(NC(=O)C(C)OC(=O)c2n[nH]c3ccccc23)c1 (stereo not drawn)	1	-1	11*	-1	0	0
Cc1ccc(C2=CSC3=NCCN23)cc1	0	0	0	0	1	1.9*
SMILES	hcDAF-12 act	SMARCA2 act	hgDAF-12 ag	DAX1 inh-1	DAX1 inh-2	ssDAF-12 act
Cc1ccc(NC(=O)NCc2c(C)nn(C)c2C)cc1Cl	1	6	13*	4.3*	1	-1
S=C(NCCCN1CCOCC1)Nc1ccc(Cl)cc1Cl	-1	-3	3	0	0	-1
CCn1c(=O)c(C(=O)NCc2ccc(F)cc2)c(O)c2ccccc21	-1	-3	-1	0	4.7*	-1
COc1ccc2[nH]c3c(c2c1)CCN1C(=O)C(CC(=O)NCc2ccco2)C[C@H](C(=O)N(C(C)C)C(C)C)[C@@]31C (stereo partly drawn)	-3	-2	-1	0	-1	-1
CCOc1ccc2nc(N/C(N)=N/C(=S)Nc3ccc(C)c(C)c3)nc(C)c2c1	-1	0	2	0	-1	-1
CSCc1ccc(C(=O)NCc2ccc(C)cc2)cc1	4	0	-2	1	-1	-1
